Laboratory results from the OligoGym collection.

Experiments:
Assay in all cases: pooled miR-30 sensor sort-seq; sequence = guide strand
Details in all cases: shRNA
PLEKHB1 = target: PLEKHB1
PLEKHJ1 = target: PLEKHJ1
PLEKHA8 = target: PLEKHA8
PLEKHN1 = target: PLEKHN1
PML = target: PML
POLR3B = target: POLR3B
PPIP5K1 = target: PPIP5K1
PQLC1 = target: PQLC1
PRDM11 = target: PRDM11
PRB2 = target: PRB2
PRKAR1B = target: PRKAR1B
PREB = target: PREB
PRPS2 = target: PRPS2
PRSS27 = target: PRSS27
PSKH2 = target: PSKH2
PTBP2 = target: PTBP2
PYROXD1 = target: PYROXD1
Further: reference of the scale not given here.

Sequence TAGTAGTCTTGGTACGGGCTGT has a sensor-assay potency score (higher = more potent) (PLEKHB1) of -0.059.
Sequence TCAGGGTCCTCAATGAAGCTGA has a sensor-assay potency score (higher = more potent) (PLEKHJ1) of -0.114.
TAATATTTCCAACAAGATCCAT showed a sensor-assay potency score (higher = more potent) (PLEKHA8) of -0.589.
TCTGTCTCCACAGCCAGCCGCC was tested, and the sensor-assay potency score (higher = more potent) (PLEKHB1) was -1.23.
TTCACAAGTGCTCAACTCCATT gave a sensor-assay potency score (higher = more potent) (PLEKHA8) of -1.47.
For ATTTCCAACAAGATCCATCTTA, the sensor-assay potency score (higher = more potent) (PLEKHA8) was 0.673.
Work on TAATAGGACAATATTCCCCCAC yielded a sensor-assay potency score (higher = more potent) (PLEKHA8) of -0.473.
Work on TTGAACAGAACAAGCACCCTGG yielded a sensor-assay potency score (higher = more potent) (PLEKHJ1) of 0.692.
TTATTTGAACAGAACAAGCACC was tested, and the sensor-assay potency score (higher = more potent) (PLEKHJ1) was -0.886.
For TATGTCACGGACATTGAAGTGG, the sensor-assay potency score (higher = more potent) (PLEKHB1) was -0.329.
In the case of TAGGGCATCATCCTTGGTCTCC, the sensor-assay potency score (higher = more potent) (PLEKHB1) is reported as -0.411.
TAGTAGCTGCGGACATACGTGG showed a sensor-assay potency score (higher = more potent) (PLEKHB1) of -1.12.
In the case of ATTATCTACAGAATGAACTTGA, the sensor-assay potency score (higher = more potent) (PLEKHA8) is reported as 1.24.
Work on TGTACATTCATTCAGCACGGGG yielded a sensor-assay potency score (higher = more potent) (PLEKHJ1) of -1.25.
Sequence TGAAGTGGATGAGCACACGGTC has a sensor-assay potency score (higher = more potent) (PLEKHB1) of -1.12.
In the case of TTGAATTTCACAGACTGCCATT, the sensor-assay potency score (higher = more potent) (PLEKHA8) is reported as -0.888.
Work on TAGAAGATGAGGCTTCTCCGCA yielded a sensor-assay potency score (higher = more potent) (PLEKHJ1) of -0.0375.
With TTCCATTCCATCTTCCTTCCTT the sensor-assay potency score (higher = more potent) (PLEKHA8) was 0.675.
Work on AATATTTCCAACAAGATCCATC yielded a sensor-assay potency score (higher = more potent) (PLEKHA8) of -1.17.
TTCCCGTAGGTTCACAGTCAGC showed a sensor-assay potency score (higher = more potent) (PLEKHB1) of -1.99.
With TCGTAGTAGTCTTGGTACGGGC the sensor-assay potency score (higher = more potent) (PLEKHB1) was -1.27.
TTCAGCAAACTCTTTCTCCTTC was tested, and the sensor-assay potency score (higher = more potent) (PLEKHA8) was 0.589.
For TTCTTGGAGAGCAAGTAGGGGC, the sensor-assay potency score (higher = more potent) (PLEKHN1) was -0.773.
TAGGGCGGTCCGTAGTAGCTGC showed a sensor-assay potency score (higher = more potent) (PLEKHB1) of -0.166.
TTCCTGTAGAAGATGAGGCTTC was tested, and the sensor-assay potency score (higher = more potent) (PLEKHJ1) was 0.247.
With TTCTCCTCCAGGTTGATGTGGA the sensor-assay potency score (higher = more potent) (PLEKHN1) was -0.466.
Work on TGACACTGCTCCTCGCTGCTGC yielded a sensor-assay potency score (higher = more potent) (PLEKHJ1) of -0.0748.
With TAGCAGTCGCTGACATCCTGGC the sensor-assay potency score (higher = more potent) (PLEKHN1) was -0.66.
Sequence TCTCATCGTGGTAGTATCCCAG has a sensor-assay potency score (higher = more potent) (PLEKHB1) of -0.247.
TTTATTTGAACAGAACAAGCAC showed a sensor-assay potency score (higher = more potent) (PLEKHJ1) of 0.502.
Work on TTCGGCATCTGAGTCTTCCGAG yielded a sensor-assay potency score (higher = more potent) (PML) of 0.322.
TTGGTGTATCGTTTCAACGTAC gave a sensor-assay potency score (higher = more potent) (POLR3B) of -0.297.
In the case of TAAAGCATGATGACAATCTGGG, the sensor-assay potency score (higher = more potent) (PPIP5K1) is reported as 0.285.
TTGATGCTCATGCCCTCCGTGG showed a sensor-assay potency score (higher = more potent) (PQLC1) of -1.49.
TTGCACACTGACTGTAGGCGTC showed a sensor-assay potency score (higher = more potent) (PRDM11) of -0.555.
TTGAGGCTGGTTGCCTCCTTGT was tested, and the sensor-assay potency score (higher = more potent) (PRB2) was -1.75.
TGCTGTATAACAGTCTCCCCAG was tested, and the sensor-assay potency score (higher = more potent) (PRKAR1B) was -0.318.
With TTGAACTCCAGAACCTTCTCCA the sensor-assay potency score (higher = more potent) (PREB) was 0.863.
TAAGCATGTCTAATTCTGCCTG was tested, and the sensor-assay potency score (higher = more potent) (PRDM11) was -0.386.
TTTCTTCTTCTTAGCTTGGGGG was tested, and the sensor-assay potency score (higher = more potent) (PRDM11) was -0.807.
TTCCTCTTGAGGATCTCAGAGC was tested, and the sensor-assay potency score (higher = more potent) (PRKAR1B) was -0.844.
Sequence TTGTGGGGAATTTGCACTGTGA has a sensor-assay potency score (higher = more potent) (PREB) of -0.563.
For TTTGGGACTTGTTGTCTCCTTG, the sensor-assay potency score (higher = more potent) (PRB2) was -0.1.
TATAACAGTCTCCCCAGCGATG showed a sensor-assay potency score (higher = more potent) (PRKAR1B) of -1.57.
Sequence TTGATGTGCCTGGAAGCGCAGG has a sensor-assay potency score (higher = more potent) (PREB) of -0.963.
TAACGCTGAATGTTCCTCTTGA gave a sensor-assay potency score (higher = more potent) (PRKAR1B) of 0.692.
TTCTGGGTTATCCAGAACCTGC showed a sensor-assay potency score (higher = more potent) (PRDM11) of -1.79.
In the case of ATCGGAGCTAAAGTCTGTCTGC, the sensor-assay potency score (higher = more potent) (PREB) is reported as -0.682.
In the case of TTCGTGGGCTTTGAACTCCAGA, the sensor-assay potency score (higher = more potent) (PREB) is reported as -1.33.
TTCCTTCTCCAGCTTCTCGAAG was tested, and the sensor-assay potency score (higher = more potent) (PRKAR1B) was -1.27.
With TTGTTGTTGCACACTGACTGTA the sensor-assay potency score (higher = more potent) (PRDM11) was -0.0431.
TTGCACTGTGAAGAGTCGCAGG gave a sensor-assay potency score (higher = more potent) (PREB) of -0.529.
TCTAGGATGGAGACCTTGCTGA showed a sensor-assay potency score (higher = more potent) (PRKAR1B) of -0.482.
TTCTGCAGTGGATCGGAGCTAA showed a sensor-assay potency score (higher = more potent) (PREB) of 0.0919.
Work on TTCACTGACATCGAGGCAGGAG yielded a sensor-assay potency score (higher = more potent) (PREB) of 0.301.
In the case of TTTCTCTCCATCTTCAAACTGG, the sensor-assay potency score (higher = more potent) (PRKAR1B) is reported as -0.327.
In the case of TACACCTCGGCACTCACGCCTC, the sensor-assay potency score (higher = more potent) (PRKAR1B) is reported as -1.12.
TGTTGTTGCACACTGACTGTAG gave a sensor-assay potency score (higher = more potent) (PRDM11) of 0.562.
TTGTTGTCTCCTTGTGGGGGTG gave a sensor-assay potency score (higher = more potent) (PRB2) of -1.06.
AACTCCTCGTACATCTTGCGTT was tested, and the sensor-assay potency score (higher = more potent) (PRKAR1B) was -1.1.
AAAGTCTGTCTGCACCGCCTGC gave a sensor-assay potency score (higher = more potent) (PREB) of -1.08.
TTCTTCTTCTTAGCTTGGGGGT was tested, and the sensor-assay potency score (higher = more potent) (PRDM11) was -0.763.
TAATTCTGCCTGGAGCTCCCGA showed a sensor-assay potency score (higher = more potent) (PRDM11) of -0.672.
In the case of TTTTCTTCTTCTTAGCTTGGGG, the sensor-assay potency score (higher = more potent) (PRDM11) is reported as -0.102.
With TTCTTTATGCCTGTCTTGGCGG the sensor-assay potency score (higher = more potent) (PREB) was -0.991.
AGGAGATCGAGAACTTCGGGAC showed a sensor-assay potency score (higher = more potent) (PRB2) of -1.14.
For TCCGACAATAATCTCATCCAAA, the sensor-assay potency score (higher = more potent) (PRDM11) was -1.56.
With TAAGGGTAGACTACCTAGGAAC the sensor-assay potency score (higher = more potent) (PREB) was -1.26.
TTCGGGACTTGCTGCCTCCTTG showed a sensor-assay potency score (higher = more potent) (PRB2) of -0.944.
In the case of TCCATCTTCAAACTGGACGGGC, the sensor-assay potency score (higher = more potent) (PRKAR1B) is reported as -0.749.
Work on TCATCCAAACCAACTTACCTGC yielded a sensor-assay potency score (higher = more potent) (PRDM11) of -0.593.
Work on TTGATCAACGACATAGAAGTTG yielded a sensor-assay potency score (higher = more potent) (PRKAR1B) of -0.313.
Work on TAAAGTCTGTCTGCACCGCCTG yielded a sensor-assay potency score (higher = more potent) (PREB) of -0.668.
TATATTCTGCACACCATGGGTC gave a sensor-assay potency score (higher = more potent) (PRDM11) of 0.141.
TTGCTGTATAACAGTCTCCCCA showed a sensor-assay potency score (higher = more potent) (PRKAR1B) of -0.886.
With TTGTCCTTTTTATCTTGTCGGG the sensor-assay potency score (higher = more potent) (PRPS2) was -0.968.
TTCTGGAAATAGCTGGTCCAGA gave a sensor-assay potency score (higher = more potent) (PRPS2) of -1.31.
For TACAGGGACGTCTCAGAGGTGT, the sensor-assay potency score (higher = more potent) (PRSS27) was -0.7.
For TAATTGGTGAAGGGCACTGGTG, the sensor-assay potency score (higher = more potent) (PRSS27) was -1.57.
TTGTCTATAAAGTCCTTCGCCA showed a sensor-assay potency score (higher = more potent) (PSKH2) of -0.69.
TTGGTTTTGACCTTCGTGCTTG showed a sensor-assay potency score (higher = more potent) (PSKH2) of 0.0948.
TTAAAGTCAGATCTATTCCTAA gave a sensor-assay potency score (higher = more potent) (PTBP2) of 0.0356.
With TAGATTTGCTTCTAGCTTCCTT the sensor-assay potency score (higher = more potent) (PYROXD1) was 0.523.
TTTAGCTTTAGTAAGCTGTTTC was tested, and the sensor-assay potency score (higher = more potent) (PYROXD1) was -0.591.
